Source: PubChem BioAssay AID1417 (Emory University Molecular Libraries Screening Center, 2008)
Screen size: about 1,100 compounds; about 880 (80%) were called active. No rule for the calls is given here. The set was probably picked from earlier hits. This is one part of the list. Entries with a potency or affinity are not part of this list.

target: Induced myeloid leukemia cell differentiation protein Mcl-1 (Homo sapiens) (UniProt Q07820); assay: Mcl-1 Noxa peptide disruption concentration-response – biochemical, TR-FRET, dose response (AID 1417); conditions: Mcl-1/Noxa peptide interaction, cell-free TR-FRET (terbium/rhodamine), 2 h; at 54 µM (top of the series);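 also: 100% = protein plus peptide without compound and 0% = peptide alone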
Sequence (Q07820 whole entry, looked up): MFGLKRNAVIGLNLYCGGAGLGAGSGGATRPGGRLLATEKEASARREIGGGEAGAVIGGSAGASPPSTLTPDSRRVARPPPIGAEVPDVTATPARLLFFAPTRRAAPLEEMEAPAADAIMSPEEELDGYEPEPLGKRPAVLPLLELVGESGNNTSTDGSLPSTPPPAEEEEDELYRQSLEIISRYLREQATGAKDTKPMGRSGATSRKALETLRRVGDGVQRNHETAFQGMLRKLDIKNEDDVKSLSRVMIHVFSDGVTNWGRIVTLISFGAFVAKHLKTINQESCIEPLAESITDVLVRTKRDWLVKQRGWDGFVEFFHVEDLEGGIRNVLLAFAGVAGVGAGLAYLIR

Percent of control (lower = inhibition), active:
N=C1/C(=C\c2ccc(-c3ccc(C(=O)O)cc3)o2)C(=O)N=C2SC=C(c3ccccc3)N12 -1.95%, CN(C)c1ccc(NC(=O)Nc2cccc(Cl)c2)cc1 49.6%

Percent of control (lower = inhibition), inactive:
CN(C)c1ccc(NC(=O)/C=C/c2c(Cl)cccc2Cl)cc1 80.1%, CCN1C(=O)/C(=C2/Sc3ccc(OC)cc3N2C)SC1=Nc1cccc(O)c1 54.8%, c1ccc(Nc2cccc(Nc3ccccc3)c2)cc1 60.5%, CC1CCCCC1NC(=O)c1ccc2c(c1)[nH]c(=O)n2C1CCCC1 (stereo not drawn) 86.3%, Cn1c(=O)c2c(nc(NCc3ccco3)n2CC(O)COc2ccccc2)n(C)c1=O (stereo not drawn) 81.3%, COc1ccccc1C1NC=C([N+](=O)[O-])C=C1[N+](=O)[O-] (stereo not drawn) 111%
